The text below walks through data of PubChem BioAssay (Tox21).

Inconclusive results are not listed. The source made the active and inactive calls. Unless noted, calls come from the whole dose curve.

A short description of assay [1]: Nuclear factor erythroid 2-related factor 2/antioxidant responsive element (Nrf2/ARE) small molecule agonists: qHTS cell viability counter screen in human keratinocytes (AID 1919968; active = well fitted curve in the direction sought with a large enough effect in the repeat runs; an effect the other way counts as inactive or inconclusive; note: nearly all actives have a fitted effect of over 55% in size; note: potency is the fitted concentration of half-maximal effect). In short, it runs like this:
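After a 5 h attachment period, ARE-reporter keratinocytes were dosed with compounds in DMSO and then cultured 23 h at 37 C. Cell viability came from CellTiter-Fluor signal read after a further 1 h.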

A short description of assay [2]: Nuclear factor erythroid 2-related factor 2/antioxidant responsive element (Nrf2/ARE) small molecule agonists: luciferase reporter gene qHTS assay in human keratinocytes (AID 1919969). Note: nearly all actives have a fitted effect of over 35% in size. Note: potency is the fitted concentration of half-maximal effect.
Assay [3] has as its target Gonadotropin-releasing hormone receptor (Homo sapiens) (UniProt P30968). In words: Human gonadotropin-releasing hormone receptor (GnRHR) small molecule agonists, calcium flux assay in GnRHR-HEK293 cells (AID 1920063). Note: nearly all actives have a fitted effect of over 35% in size. In short, it runs like this: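 We seeded human GnRHR-expressing HEK293 cells for 18 hours, loaded them with calcium dye for an hour at 37 C, added test compounds, and recorded fluorescence intensity kinetically for three minutes.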

Assay [4] deals with KiSS-1 receptor (Homo sapiens) (UniProt Q969F8). Put plainly: Human kisspeptin (KISS1R) small molecule agonists, calcium flux assay in KISS1R-HEK293 cells (AID 1920064; active = well fitted curve in the direction sought with a large enough effect in the repeat runs; an effect the other way counts as inactive or inconclusive). In short, it runs like this:
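Kinetic calcium assay, 1 s sampling over 3 min at Ex/Em 480/540, in HEK293 cells engineered with human KISS1R; compounds delivered in DMSO after 1 h dye loading.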

Assay [5] is described as follows: G protein-coupled receptor (GPCR) small molecule agonists, calcium flux assay: HEK293 wild type cell line counter screen (AID 1920065). The procedure, abridged:
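Calcium-sensitive dye, loaded 1 h at 37 C into cells cultured 18 h, reports compound-evoked calcium release as fluorescence (Ex/Em 480/540), measured over 3 min. Agonist mode; 15-point titrations, triplicate.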

Assay [6] in a line: p53 small molecule agonists, cell-based qHTS assay with rat liver microsomes (AID 1963578). The procedure, abridged: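 p53RE-bla cells were exposed to compounds together with rat liver microsomes (0.5 mg/mL final) and NADPH (0.5 mg/mL final) for 16 h at 37 C, then read by LiveBLAzer beta-lactamase fluorescence after 2 h at room temperature.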
A short description of assay [7]: p53 small molecule agonists, cell-based qHTS assay with human liver microsomes: qHTS cell viability counter screen (AID 1963579). Note: nearly all actives have a fitted effect of over 45% in size. Note: potency is the fitted concentration of half-maximal effect. The procedure, abridged:
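p53RE-bla cells (4,000/well) were pre-incubated 5 h at 37 C, then given compounds in DMSO plus human liver microsomes (0.5 mg/mL final) and NADPH (0.5 mg/mL final) for 16 h at 37 C. Viability was read by CellTiter-Glo luminescence.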

The nature of assay [8]: p53 small molecule agonists, cell-based qHTS assay with rat liver microsomes: qHTS cell viability counter screen (AID 1963580). Note: nearly all actives have a fitted effect of over 45% in size. In short, it runs like this:
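Intracellular ATP, by CellTiter-Glo luminescence, defines viability. HCT-116 p53RE-bla cells, 4,000 per well, were compound-treated in the presence of rat liver microsomes and NADPH for 16 h at 37 C.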

The nature of assay [9]: p53 small molecule agonists, cell-based qHTS assay: qHTS cell viability counter screen (AID 1963581). Note: nearly all actives have a fitted effect of over 45% in size. In short, it runs like this: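 Following 5 h attachment, HCT-116 p53RE-bla cells took up compound for 16 h at 37 C; the reporter was read with B/G FRET substrate (2 h RT), and viability then via CellTiter-Glo ATP luminescence.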
Assay [10] in a line: p53 small molecule agonists, cell-based qHTS assay (AID 1963582; active = well fitted activation curve with a large enough effect in the signal ratio in the repeat runs, not every such curve was filed as active; the % refers to the signal ratio; note: potency is the fitted concentration of half-maximal effect). The procedure, abridged:
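In this cell-based concentration-response screen, a p53 response element drives beta-lactamase; cells received DMSO-borne compounds after 5 h culture and were incubated a further 16 h before FRET substrate development.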

Assay [11] has as its target 5-hydroxytryptamine receptor 2A (Homo sapiens) (UniProt P28223). In words: 5-hydroxytryptamine receptor 2A (HTR2A) small molecule antagonists, cell-based qHTS assay (AID 1963586). Note: nearly all actives have a fitted effect of over 45% in size. Note: potency is the fitted concentration of half-maximal effect. In short, it runs like this: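 Antagonist-mode intracellular calcium assay: DOI (4 nM) added after 5 min compound pre-incubation at room temperature to dye-loaded HTR2A-CHO cells. Fluorescence followed for 3 min, sampled every second.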

Assay [12] shares this target. Put plainly: 5-hydroxytryptamine receptor 2A (HTR2A) small molecule agonists, cell-based qHTS assay (AID 1963587). Note: nearly all actives have a fitted effect of over 30% in size. Note: potency is the fitted concentration of half-maximal effect. The procedure, abridged:
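Kinetic calcium-flux fluorescence (2 min, 1 sec intervals) after compound addition in agonist mode. HTR2A-CHO cells were cultured 18 h, then dye-loaded 1 h at 37 C.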

Assay [13] addresses Muscarinic acetylcholine receptor M1 (Homo sapiens) (UniProt P11229). Put plainly: Cholinergic receptor muscarinic 1 (CHRM1) small molecule antagonists, cell-based qHTS assay (AID 1963588). Note: nearly all actives have a fitted effect of over 40% in size. In short, it runs like this:
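CHRM1-CHO calcium-flux assay, antagonist mode. Cells were seeded 18 h, dye-loaded 1 h at 37 C and given compound for 5 min at RT, then acetylcholine was added at 50nM. FDSS fluorescence was read 3 min; 15 concentrations, three runs.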

The target is the same in assay [14]. Put plainly: Cholinergic receptor muscarinic 1 (CHRM1) small molecule agonists, cell-based qHTS assay (AID 1963589). Note: nearly all actives have a fitted effect of over 35% in size. In short, it runs like this: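 Measures agonist-induced intracellular calcium rise. Stable human CHRM1 CHO line, 1 h dye load at 37 C, compounds from DMSO, kinetic fluorescence read.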
Assay [15] can be described thus: cAMP Responsive Elements (CRE) small molecule agonists, cell-based qHTS assay (AID 1963590). The procedure, abridged:
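A CRE-responsive beta-lactamase reporter in HEK 293T cells was used. Treatment ran 3 h at 37 C; detection used LiveBLAzer B/G FRET substrate for 2 h at room temperature.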

Assay [16] in a line: cAMP Responsive Elements (CRE) small molecule antagonists, cell-based qHTS assay (AID 1963591; active = well fitted inhibition curve with a large enough effect in the signal ratio in the repeat runs, not every such curve was filed as active; the % refers to the signal ratio). In short, it runs like this:
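HEK293T cells carrying a CRE-driven beta-lactamase reporter receive compound and NKH477 (0.25 uM final) for 3 h. Fluorescence from LiveBLAzer B/G FRET substrate is read after 2 h at room temperature.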

Assay [17] concerns the target Beta-2 adrenergic receptor (Homo sapiens) (UniProt P07550). Put plainly: Adrenergic beta2 receptor (ADRB2) small molecule antagonists, cell-based qHTS assay (AID 1963592). Note: series mostly up to about 92 µM; nearly all actives have a fitted effect of over 50% in size. In short, it runs like this: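 Cells (CHO, stable ADRB2 overexpression) incubated 18-20hr at 37C; compounds added from DMSO; agonist mix (1nM isoproterenol, 100uM IBMX, 25uM Ro-20-1724) added; 0.5hr RT; d2-cAMP and anti-cAMP-cryptate added; 1hr RT; 665/615 nm read.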

The target of assay [18] is D(2) dopamine receptor (Homo sapiens) (UniProt P14416). Put plainly: Dopamine D2 receptor (DRD2) small molecule agonists, cell-based qHTS assay (AID 1963594). Note: nearly all actives have a fitted effect of over 35% in size. The procedure, abridged:
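cAMP accumulation in DRD2-HEK293 cells measured by HTRF after 1 h detection; compounds added 10 min before NKH477 (200nM […]) forskolin-analogue stimulation, 30 min at room temperature, with Ro20-1724 present at 0.1 mM final.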

For assay [19] the target is unchanged. In words: Dopamine D2 receptor (DRD2) small molecule antagonists, cell-based qHTS assay (AID 1963595; active = well fitted inhibition curve with a large enough effect in the signal ratio in the repeat runs, with a control signal flat; the % refers to the signal ratio; note: potency is the fitted concentration of half-maximal effect). In short, it runs like this: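 Human DRD2 antagonist qHTS measuring cAMP by HTRF. The cells are exposed to compound for 10 min, then to NKH477 (200 nM) and quinpirole (12 nM) for 30 min at RT, with Ro20-1724 (0.1 mM) present throughout.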
Assay [20] concerns the target Beta-2 adrenergic receptor (Homo sapiens) (UniProt P07550). In words: Adrenergic beta2 receptor (ADRB2) small molecule agonists, cell-based qHTS assay (AID 1963593).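 Note: CHO cells stably overexpressing human ADRB2.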 In short, it runs like this:
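CHO cells stably over-expressing ADRB2 were plated overnight at 37C, then dosed with compounds plus a stimulation mix containing 100uM IBMX and 25uM Ro-20-1724 for 0.5hr at room temperature. cAMP was measured by HTRF competition, 1hr.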

5-hydroxytryptamine receptor 2A (Homo sapiens), sequence (P28223 whole entry, looked up): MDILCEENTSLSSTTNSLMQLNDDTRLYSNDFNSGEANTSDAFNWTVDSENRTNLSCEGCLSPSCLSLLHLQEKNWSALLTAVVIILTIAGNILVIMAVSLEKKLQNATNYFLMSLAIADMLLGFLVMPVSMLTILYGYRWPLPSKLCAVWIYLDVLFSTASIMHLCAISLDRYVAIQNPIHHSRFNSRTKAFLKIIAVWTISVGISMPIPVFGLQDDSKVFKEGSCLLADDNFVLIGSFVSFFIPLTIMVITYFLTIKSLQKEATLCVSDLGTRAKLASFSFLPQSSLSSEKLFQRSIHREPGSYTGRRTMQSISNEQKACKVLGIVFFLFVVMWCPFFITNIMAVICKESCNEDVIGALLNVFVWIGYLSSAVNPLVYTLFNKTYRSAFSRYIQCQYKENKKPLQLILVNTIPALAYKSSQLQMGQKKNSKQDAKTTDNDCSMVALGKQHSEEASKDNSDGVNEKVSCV
Gonadotropin-releasing hormone receptor (Homo sapiens), sequence (P30968 whole entry, looked up): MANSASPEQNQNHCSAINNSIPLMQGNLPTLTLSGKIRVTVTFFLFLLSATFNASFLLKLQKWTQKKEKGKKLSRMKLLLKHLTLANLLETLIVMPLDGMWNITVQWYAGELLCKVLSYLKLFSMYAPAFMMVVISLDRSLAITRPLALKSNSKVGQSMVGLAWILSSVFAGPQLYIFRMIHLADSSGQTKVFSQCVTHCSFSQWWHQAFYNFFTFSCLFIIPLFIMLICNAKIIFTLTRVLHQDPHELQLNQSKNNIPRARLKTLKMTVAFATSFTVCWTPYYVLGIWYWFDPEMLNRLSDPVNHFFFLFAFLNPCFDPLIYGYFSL
Muscarinic acetylcholine receptor M1 (Homo sapiens), sequence (P11229 whole entry, looked up): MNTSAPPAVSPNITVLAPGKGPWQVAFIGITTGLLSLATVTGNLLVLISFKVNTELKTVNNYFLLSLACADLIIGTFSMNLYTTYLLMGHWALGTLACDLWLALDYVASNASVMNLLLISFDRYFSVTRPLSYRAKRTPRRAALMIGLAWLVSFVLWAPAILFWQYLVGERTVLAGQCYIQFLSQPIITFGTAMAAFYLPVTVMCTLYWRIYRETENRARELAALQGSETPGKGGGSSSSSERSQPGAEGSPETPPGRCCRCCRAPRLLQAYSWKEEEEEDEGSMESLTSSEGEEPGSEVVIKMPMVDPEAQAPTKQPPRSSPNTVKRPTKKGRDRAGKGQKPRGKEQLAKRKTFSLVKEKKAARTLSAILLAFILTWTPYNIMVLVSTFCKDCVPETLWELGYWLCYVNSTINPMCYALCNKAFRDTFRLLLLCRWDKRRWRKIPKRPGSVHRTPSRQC
KiSS-1 receptor (Homo sapiens), sequence (Q969F8 whole entry, looked up): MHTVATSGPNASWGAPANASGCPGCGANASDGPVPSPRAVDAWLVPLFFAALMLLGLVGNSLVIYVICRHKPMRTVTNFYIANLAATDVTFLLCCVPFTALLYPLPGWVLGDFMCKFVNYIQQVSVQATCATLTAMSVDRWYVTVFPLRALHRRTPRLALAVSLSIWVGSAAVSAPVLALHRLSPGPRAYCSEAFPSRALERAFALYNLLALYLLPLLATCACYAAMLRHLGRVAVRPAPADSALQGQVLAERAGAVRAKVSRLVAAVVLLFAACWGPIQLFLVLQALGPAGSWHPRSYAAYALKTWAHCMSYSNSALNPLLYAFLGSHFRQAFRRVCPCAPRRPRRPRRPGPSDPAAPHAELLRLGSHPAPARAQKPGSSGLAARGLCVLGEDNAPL
D(2) dopamine receptor (Homo sapiens), sequence (P14416 whole entry, looked up): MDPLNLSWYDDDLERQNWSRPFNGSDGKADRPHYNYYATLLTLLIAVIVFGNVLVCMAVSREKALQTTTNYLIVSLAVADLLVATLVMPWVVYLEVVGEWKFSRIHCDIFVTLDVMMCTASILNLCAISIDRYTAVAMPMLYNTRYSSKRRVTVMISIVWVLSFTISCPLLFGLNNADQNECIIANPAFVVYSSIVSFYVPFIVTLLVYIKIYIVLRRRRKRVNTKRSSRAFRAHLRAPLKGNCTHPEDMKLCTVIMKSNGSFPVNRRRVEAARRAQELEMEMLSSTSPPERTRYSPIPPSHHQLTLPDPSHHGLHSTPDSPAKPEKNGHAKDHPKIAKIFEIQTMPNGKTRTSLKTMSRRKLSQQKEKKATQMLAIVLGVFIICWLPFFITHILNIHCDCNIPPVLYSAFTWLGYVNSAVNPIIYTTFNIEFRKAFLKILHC
Beta-2 adrenergic receptor (Homo sapiens), sequence (P07550 whole entry, looked up): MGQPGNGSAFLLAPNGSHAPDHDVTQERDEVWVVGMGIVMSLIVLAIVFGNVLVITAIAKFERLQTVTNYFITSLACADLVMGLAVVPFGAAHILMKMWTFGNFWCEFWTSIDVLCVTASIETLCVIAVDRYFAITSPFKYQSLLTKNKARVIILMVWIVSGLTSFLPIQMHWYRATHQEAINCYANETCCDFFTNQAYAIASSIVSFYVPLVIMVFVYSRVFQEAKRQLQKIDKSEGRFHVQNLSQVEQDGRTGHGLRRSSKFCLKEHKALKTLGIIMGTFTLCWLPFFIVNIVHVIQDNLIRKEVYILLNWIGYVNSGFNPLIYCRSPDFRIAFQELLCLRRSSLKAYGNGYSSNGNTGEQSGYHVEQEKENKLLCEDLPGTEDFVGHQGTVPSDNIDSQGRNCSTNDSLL

Consider `COC(=O)c1cc(C(=O)OC)cc(S(=O)(=O)O)c1`, for which the Potency entry in assay [1], in assay [2], in [3], in assay [6], in assay [7] and in assay [8] was “inactive” throughout. The Potency entry in assay [9], in [10], in assay [11], in [12], in [13] and in [14] was “inactive” each time. Further, the Potency result in assay [15], in assay [16], in [17], in assay [18] and in assay [19] was “inactive” in each case. For the same molecule, the result in assay [4] and in [5] was inactive.
As for `NC1CCN(c2cccc(Cl)n2)CC1`, the Potency result in assay [1], in assay [2], in assay [3], in [8], in assay [9] and in assay [10] was “inactive” throughout. Moreover, the Potency result in assay [13], in [14], in assay [15], in assay [16], in [17] and in [18] was “inactive” each time. Further, the Potency result in assay [19] is “inactive”. The outcome in assay [4] and in assay [5] was inactive. For the same molecule, the Potency in assay [11] is 0.41 µM (active); in assay [12], 0.268 µM (active).
For `CC(COc1ccccc1)NC(C)C(O)c1ccc(O)cc1` (stereo not drawn), the Potency result in assay [1], in assay [2], in [3], in assay [7], in assay [8] and in [10] was “inactive” each time. For the same molecule, the Potency result in [12], in assay [13], in [14], in assay [16] and in assay [17] was “inactive” each time. The outcome in assay [4] and in assay [5] was inactive. Also, the Potency in assay [19] is 23.7 µM (active).
Turning to `Cn1c(=O)c2c(ncn2CC(=O)O)n(C)c1=O`, the Potency entry in assay [1], in [2], in assay [3], in assay [6], in [7] and in [8] was “inactive” in each case. In addition, the Potency result in assay [9], in assay [10], in assay [11], in [12], in [13] and in assay [14] was “inactive” in each case. The Potency entry in assay [15], in assay [16], in assay [17], in [18] and in assay [19] was “inactive” throughout. The result in assay [4] and in assay [5] was inactive.
Turning to `CC(CN1CC(=O)NC(=O)C1)N1CC(=O)NC(=O)C1` (stereo not drawn), the Potency result in [1], in assay [2], in assay [3], in assay [7], in assay [9] and in assay [12] was “inactive” each time. Besides, the Potency result in [13], in assay [14], in assay [15], in [16], in assay [17] and in assay [20] was “inactive” in each case. Moreover, the Potency result in assay [18] and in assay [19] was “inactive” each time. In addition, the result in assay [4] and in assay [5] was inactive. For the same molecule, the Potency in [10] was 19.9 µM (active).
For the molecule `CC1=C2[C@H](/C=C(\C)C(=O)O)CC[C@@H](C)[C@H]2CC1`, the Potency was 44.9 µM (active) in [1] and 29.9 µM (active) in assay [7]. The Potency result in [2], in [3], in assay [8], in assay [10], in assay [11] and in assay [12] was “inactive” throughout. The Potency result in assay [14], in assay [17], in assay [18] and in assay [19] was “inactive” in each case. For the same molecule, the result in assay [4] and in assay [5] was inactive.
For the molecule `COS(=O)(=O)C(F)(F)F`, the Potency result in [1], in assay [3], in [10], in assay [11], in assay [12] and in assay [14] was “inactive” in each case. Also, the Potency entry in assay [15], in assay [16] and in assay [18] was “inactive” throughout. Further, the Potency in [2] was 71.7 µM (active). Further, the outcome in [4] and in assay [5] was inactive.
As for `O=C(O)c1ccncc1`, the Potency entry in assay [1], in assay [2], in [3], in assay [7], in assay [8] and in assay [10] was “inactive” in each case. In addition, the Potency result in assay [12], in assay [13], in assay [14], in [15], in assay [16] and in [17] was “inactive” throughout. In addition, the Potency result in [18] and in [19] was “inactive” throughout. Moreover, the outcome in assay [4] and in assay [5] was inactive.
